# Values without a mark were called inactive. Active and inactive are the calls of the source.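 How the source made its calls: active means thallium flux through the channel raised or lowered by more than 3 SD from vehicle-only wells, actives on both sides; inactive means the rest.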
# Columns and labels:
# Assay in all cases: BK channel mutant inhibitors and activators – cell-based, U2OS BacMam, thallium flux, beta subunits, selectivity assay, profiling panel (AID 1259406);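 further: initial slope of Thallos dye fluorescence rise after thallium is added; log ratio against the mean of 0.3% DMSO vehicle wells on the same plate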
# F380Y = conditions: U2OS BacMam BK variants, at 30 µM
# F380Y/beta1 = conditions: U2OS BacMam BK variants, at 30 µM
# F380Y/beta2Delta = conditions: U2OS BacMam BK variants, at 30 µM
# F380Y/beta4 = conditions: U2OS BacMam BK variants, at 30 µM
# [1] = molecular target: Calcium-activated potassium channel subunit alpha-1 (Homo sapiens) + Leucine-rich repeat-containing protein 26 (Homo sapiens) (UniProt Q12791+Q2I0M4); conditions: U2OS BacMam BK variants, F380Y/Slo1WT/gamma1, at 30 µM
# Chain of Calcium-activated potassium channel subunit alpha-1 (Homo sapiens) + Leucine-rich repeat-containing protein 26 (Homo sapiens) (Q2I0M4 whole entry, looked up, one chain of several): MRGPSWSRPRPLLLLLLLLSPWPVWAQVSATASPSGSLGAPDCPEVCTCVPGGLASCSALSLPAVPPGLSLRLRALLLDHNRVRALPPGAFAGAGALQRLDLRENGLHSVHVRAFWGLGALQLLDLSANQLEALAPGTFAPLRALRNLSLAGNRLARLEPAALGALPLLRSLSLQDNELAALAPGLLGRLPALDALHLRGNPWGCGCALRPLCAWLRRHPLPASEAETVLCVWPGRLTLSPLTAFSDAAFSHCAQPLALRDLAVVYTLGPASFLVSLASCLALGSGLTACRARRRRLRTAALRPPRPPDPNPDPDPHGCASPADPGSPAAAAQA
# R275C = conditions: U2OS BacMam BK variants, at 30 µM
# R275C/beta1 = conditions: U2OS BacMam BK variants, at 30 µM
# R275C/beta2Delta = conditions: U2OS BacMam BK variants, at 30 µM
# R275C/beta4 = conditions: U2OS BacMam BK variants, at 30 µM
# R275C/Slo1WT/beta2 = conditions: U2OS BacMam BK variants, at 30 µM
SMILES,log fold change Tl+ flux (F380Y),log fold change Tl+ flux (F380Y/beta1),log fold change Tl+ flux (F380Y/beta2Delta),log fold change Tl+ flux (F380Y/beta4),log fold change Tl+ flux [1],log fold change Tl+ flux (R275C),log fold change Tl+ flux (R275C/beta1),log fold change Tl+ flux (R275C/beta2Delta),log fold change Tl+ flux (R275C/beta4),log fold change Tl+ flux (R275C/Slo1WT/beta2)
CCOC(=O)c1cnc(C(F)(F)F)nc1NN=Cc1c(Cl)cccc1Cl,-0.0741,0.0122,-0.0116,0.00688,-0.0599,-0.0944 (active),-0.124 (active),-0.0798,-0.0487,-0.0141
Cc1cc(C(=O)ON=C(N)c2ccc([N+](=O)[O-])o2)no1,0.0152,0.0208,0.0122,0.0216,0.00414,-0.00373,0.00585,-0.00874,0.0176,-0.0342
Cc1nc(-c2n[nH]c(=S)n2C)cs1,-0.0125,-0.0212,0.0116,-0.0241,0.0365,0.0188,0.00398,0.0232,-0.0295,-0.00583
CC12CC=C(C#N)C1(C)CC=C2C#N (stereo not given),0.0296,0.00573,0.0262,0.00555,0.0366,-0.017,0.0163,-0.011,0.0134,-0.00417
COC(=O)Cc1cccc2c(=O)c3ccccc3oc12,0.00439,-0.00882,0.0497,0.0357,0.00575,0.0179,-0.0476,0.00558,0.00377,0.049
Cc1nn(C)c(NCc2cccs2)c1[N+](=O)[O-],0.0023,0.00245,0.0628,0.018,0.0148,-0.00626,-0.0048,0.028,-0.0356,-0.0229
O=C(O)c1ccccc1C(=O)NCc1ccccc1OC(F)(F)F,-0.05,-0.0181,-0.0248,0.0063,-0.076,-0.0155,-0.0505,-0.0385,-0.0255,0.0015
NC(=O)CN1C(=O)C(=Cc2ccco2)N=C1c1ccccc1,-0.0123,-0.0266,-0.0599,-0.0551,-0.015,-0.000262,0.031,-0.0538,0.0139,-0.0206
CN1CCN(CC(=O)Nc2ccccc2Oc2ccccc2)CC1,0.0235,0.0196,0.0764,0.0239,0.0414,-2.9e-05,0.00212,0.00784,0.00808,0.0378
NC(CS(=O)(=O)Cc1ccco1)=NO,0.0416,0.0173,0.00572,0.019,-0.0714,-0.017,-0.00211,-0.0186,-0.0304,-0.0219
COc1cc(C(=O)Nc2ccccc2C(=O)NCCc2ccccn2)cc(OC)c1OC,7.8e-05,0.0128,0.0219,0.0635,0.037,0.0306,0.0367,0.0116,-0.0253,0.0509
O=C(CN1CCOCC1)Nc1ccccc1Sc1nccc(C(F)(F)F)n1,0.0122,-0.00692,-0.0219,-0.00275,0.0522,-0.0101,-0.0285,-0.0136,0.0162,0.0195
COC(=O)c1sc(-c2ccc(Cl)cc2)cc1NC(=O)c1ccc2nsnc2c1,0.0226,0.0354,0.0206,0.0283,0.00872,0.0185,-0.00968,-0.0231,-0.00956,0.0403
